Experimental findings from PubChem BioAssay (NCI) are described below.

Each structure is given as a SMILES string. The panel holds about 83,000 compounds, 20% with a hit somewhere; the sample as a whole holds those more often.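 Assay: single dose, 48 h. Readout: percent growth (0 = no net growth; negative = cell death). Active: <10.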 A number with no mark means an inactive call. Activity calls are given as the source filed them.

In the first assay the test system is UO-31 renal. The experiment in a line: NCI-60 one-dose screen, 48 h (100 = growth as untreated, 0 = no growth, -100 = all killed). To be noted: 10 µM unless noted.
`COc1cc(/C=N/N(C)C)ccc1O`: the growth was 89.1%.
In the case of `CC(=O)Nc1ccc2c(c1)c(NC(C)=O)nn2C(=O)Nc1ccc(Cc2ccccc2)cc1`, the growth was 68.2%.
Same read-out and setting: under `CC(C)(C)n1cc(-c2ccnc(NCCNS(=O)(=O)c3ccccc3)c2)c(-c2cccc(O)c2)n1` stands 61.3%.
With `CN1C2CCC1/C(=C\c1ccc(Cl)cc1)C1=C2[C@@H](c2ccc(Cl)cc2)C(C#N)=C(N)O1` (some centres undefined), the growth was 65.6%.
For `O=[N+]([O-])c1cccc(-c2nc3sccn3c2-c2ccnc(NCCCNS(=O)(=O)c3cccc(F)c3)n2)c1`, the growth was -11.6% (active).

The test system of the next assay is TK-10 renal. Described as above. To be noted: 10 µM unless noted.
Regarding `COc1ccc(-c2csc(NC(=O)CN3CCN(c4cc5c(cc4F)c(=O)c(C(=O)O)cn5C4CC4)CC3)n2)cc1`, the growth was 18%.
For `O=C(O)c1ccc(=O)[nH]n1`, the growth was 117%.
`COc1ccc(-c2cc(NC(=O)Nc3ccc(O)cc3)no2)cc1`: the growth was 96.9%.
Regarding `CCN(CC)CCCNc1cc(OC)cc2nc3cc(Cl)ccc3nc12`, the growth is -15.5% (active).
For `Clc1nc(Cl)c2c3c(sc2n1)CCCC3`, the growth is 91%.
For the molecule `CNCCCn1c2c(c3ccc([N+](=O)[O-])cc3c1=O)C(=O)c1cc(OC)cnc1-2`, the growth was -23.9% (active).
Still for that read-out and setting: under `C=C1CC2(OC1=O)C(=O)Nc1ccccc12` (centres undefined) stands 22.3%; under `CN1CCN(Cc2ccc(NC(=O)c3cncc(C#Cc4c(N)ncc5ccc(C#N)cc45)c3)cc2C(F)(F)F)CC1`, 18.3%.
As to `O=C1O[C@H]([C@H](O)CO)C(O)=C1O`, the growth was 104%.
For `COC(=S)SCN(CSC(=S)OC)c1ccc(Cl)cc1`, the growth is 109%.
The same measure, in the same setting: under `Cc1ccc(/C=C2\Oc3cc(OCC(=O)c4ccc(Cl)cc4)ccc3C2=O)cc1` stands 130%; under `CCN(C(=O)CN1CCN(c2cc3c(cc2F)c(=O)c(C(=O)O)cn3C2CC2)CC1)c1nc(-c2ccc(OC)cc2)cs1`, 77.2%.
Take `OC(c1cc(-c2ccccc2)nc2ccc(Cl)cc12)C1CCCCN1` (centres undefined): the growth is 71.3%.
Turning to `CC#CC#Cc1cccc(=O)o1`, the growth is 73.7%.
As to `CNCc1cccc2c1OCCOCCOCCN(C)S(=O)(=O)c1ccc(cc1)-c1cnc(N)c(n1)C(=O)N2`, the growth is 53.3%.
For the molecule `CCCCCCCCCCCCCCCCCCSC1=CC(=O)C(OC)=C(OC)C1=O`, the growth is 91.6%.
`CC1=C(C)C(=O)OC([C@](C)(O)[C@]2(O)CC[C@@]3(O)[C@@H]4C[C@H]5O[C@]56CC=CC(=O)[C@]6(C)[C@H]4CC[C@]23COC(=O)c2ccc(C)o2)C1` (some centres undefined): the growth is -89.8% (active).
Turning to `O=C1C[C@H](Sc2nc(-c3ccc(F)cc3)cc(C(F)(F)F)n2)[C@H]2CO[C@@H]1O2`, the growth was 99.2%.
Same read-out and setting: under `C=C1CC[C@@H]2[C@](C)(COC(C)=O)[C@H](OC(C)=O)CC[C@@]2(C)[C@@H]1CC(Nc1ccc(S(=O)(=O)Nc2nc(C)cc(C)n2)cc1)C1=CCOC1=O` (some centres undefined) stands 111%; under `COc1ccc(S(=O)(=O)NCCNc2nccc(-c3c(-c4cccc([N+](=O)[O-])c4)nc4sccn34)n2)cc1`, 108%; under `O=C(Nc1ccc(Nc2cc(Nc3ccccc3)ncn2)cc1)Nc1cc(C(F)(F)F)ccc1F`, 89.5%.
Same read-out and setting: under `COc1ccc(/C=C/C(=O)c2c(O)c(C)c(O)c3c2OC2=CC(O)=C(C(C)=O)C(=O)[C@]23C)cc1` stands -9.84% (active).
`C=C(C[n+]1ccccc1)[C@@H]1CC[C@]2(C(=O)OC)CC[C@]3(C)[C@H](CC[C@@H]4[C@@]5(C)CC[C@H](O)C(C)(C)[C@@H]5CC[C@]43C)[C@@H]12`: the growth is 113%.
On to `CCCCCCCCCCCCNC(=O)[C@H]1CSC(c2ccc(OC)c(F)c2)N1` (some centres undefined), for which the growth was -96.3% (active).
For the molecule `COc1ccccc1N1CCN(CCn2c(=O)c3c(c4ccccc4n3C)n(C)c2=O)CC1`, the growth is 78.9%.
With `CC(C)[C@H]1COC(=O)N1[C@@H]1C(=O)N([C@@H](CCC(=O)N2CCN(C3CCCC3)CC2)C(=O)N[C@@H]2CCCc3ccccc32)[C@@H]1/C=C/c1cccc(Br)c1`, the growth was 30.9%.
In the case of `Cc1nc2nc(N)nc(N)c2nc1C`, the growth was 95.4%.
As to `COc1cnc2c(c1)C(=O)c1c-2n(CCCBr)c(=O)c2cc([N+](=O)[O-])ccc12`, the growth is 36.5%.
`COc1ccc(-n2cc(-c3ccccc3)c3c(SCC(=O)N/N=C/c4ccc([N+](=O)[O-])cc4)ncnc32)cc1`: the growth is 108%.
On to `O=C(O)c1cn(C2CC2)c2cc(N3CCN(Cc4nc5c(cnn5-c5ccc([N+](=O)[O-])cc5)c(=O)[nH]4)CC3)c(F)cc2c1=O`, for which the growth was 122%.
For `CCOC(=O)c1cnc2ccc(OC)cc2c1Nc1cccc(S(=O)(=O)NC)c1`, the growth is 110%.
For `CCN(CC)CCCC(C)NCCCNc1cccc2cccnc12` (centres undefined), the growth is 97.7%.
The same measure, in the same setting: under `COc1ccc(C/C(C)=C(\c2ccc(Cl)cc2)c2ccc(OCCN3CCCCCC3)cc2)cc1` stands 90.3%.
Regarding `C=C1C(=O)O[C@H]2[C@H]1CC/C(Cn1cc(Cn3ccc4cc(Cl)ccc43)nn1)=C\CC[C@@]1(C)O[C@@H]21`, the growth was -24.7% (active).
For the molecule `COc1cc(/C=N/N(C)C)ccc1O`, the growth is 94.5%.
Still for that read-out and setting: under `CC(=O)Nc1ccc2c(c1)c(NC(C)=O)nn2C(=O)Nc1ccc(Cc2ccccc2)cc1` stands 85%; under `CC(C)(C)n1cc(-c2ccnc(NCCNS(=O)(=O)c3ccccc3)c2)c(-c2cccc(O)c2)n1`, 92%.
On the same count and under the same terms, under `CN1C2CCC1/C(=C\c1ccc(Cl)cc1)C1=C2[C@@H](c2ccc(Cl)cc2)C(C#N)=C(N)O1` (some centres undefined) stands 97%.
Consider `O=[N+]([O-])c1cccc(-c2nc3sccn3c2-c2ccnc(NCCCNS(=O)(=O)c3cccc(F)c3)n2)c1`, for which the growth was 52.9%.
